Experimental data taken from PubChem BioAssay (Tox21).
Results filed as inconclusive are left out. Active and inactive are the calls of the source. Unless noted, calls follow the shape of the dose curve; as a rule, active = well fitted curve in the direction sought with a large enough effect in the repeat runs; inconclusive = weak or mixed curves; inactive = no such curve, though single readings can be large; an effect the other way counts as inactive or inconclusive.

Legend:
[1] = qHTS RealTime-Glo MT Cell Viability Assay in HEK293 cells - 8 hour (AID 1224887); settings: RealTime-Glo luminescence; series mostly up to 76.8 µM; also: top concentration of the series differs between compounds; nearly all actives have a fitted effect of over 50% in size
How it was run: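 600 cells/well were plated with the nonlytic NanoLuc/prosubstrate reagent, pre-incubated 5 h, then given 23 nL of compound in DMSO. Incubation at 37 C for 40 h, with luminescence from viable-cell-reduced substrate read repeatedly from 0 h.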

[2] = A CellTox Green Cytotoxicity Assay to monitor cytotoxicity in HEK293 cells - 16 hour (AID 1224888); settings: CellTox Green fluorescence; series mostly up to 76.8 µM; also: nearly all actives have a fitted effect of over 35% in size
How it was run: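 HEK293 cells, 600/well, were preincubated 5 hours and then exposed to compounds at 37 C for up to 40 hours. A cell-impermeant cyanine dye staining dead-cell DNA was read by fluorescence at 0, 8, 16, 24, 32 and 40 h time points.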

[3] = qHTS RealTime-Glo MT Cell Viability Assay in HepG2 cells - 0 hour (AID 1224889); settings: RealTime-Glo luminescence; series mostly up to 76.8 µM; also: nearly all actives have a fitted effect of over 50% in size
How it was run: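 Real-time, nonlytic viability: 600 HepG2 cells/well mixed with NanoLuc enzyme plus prosubstrate; 5 h settle, compound (DMSO) added by pintool; luminescence monitored over 40 h at 37 C.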

[4] = A CellTox Green Cytotoxicity Assay to monitor cytotoxicity in HepG2 cells - 8 hour (AID 1224890); settings: CellTox Green fluorescence; series mostly up to 76.8 µM; also: nearly all actives have a fitted effect of over 45% in size
How it was run: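 HepG2 cells, 600/well, preincubated 5 h with CellTox Green dye, then exposed to Tox21 compounds in DMSO at 37 C for up to 40 h. Dead-cell DNA fluorescence read at the indicated time point.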

[5] = qHTS assay to identify small molecule antagonists of the estrogen receptor alpha (ER-alpha) signaling pathway using the BG1 cell line in the presence of 0.1 nM 17-beta-estradiol - cell viability counter screen (AID 1259241); settings: VM7Luc4E2 (BG1) viability, CellTiter-Fluor protease, 22 h, 0.1 nM estradiol agonist added; series mostly up to 92.4 µM; also: nearly all actives have a fitted effect of over 40% in size
How it was run: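 Live-cell protease activity (CellTiter-Fluor fluorescence, 30 min) was read in the same wells after VM7Luc4E2 cells had been exposed to compounds with 0.1 nM 17beta-estradiol for 22 hr at 37C.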

[6] = qHTS assay to identify small molecule antagonists of the androgen receptor (AR) signaling pathway using the MDA cell line in the presence of 0.5 nM R1881 - cell viability counter screen (AID 1259242); settings: MDA-kb2 viability, CellTiter-Fluor protease fluorescence, 16 h; series mostly up to 92.4 µM; also: nearly all actives have a fitted effect of over 45% in size
How it was run: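 MDA-kb2 cells (MMTV-luciferase, AR/GR responsive) were treated with compounds plus 0.5 nM R1881 (final) for 16 hr at 37C, 0% CO2. Viability was then read in the same wells as live-cell protease fluorescence (CellTiter-Fluor, 30 min).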

[7] = target: Estrogen receptor (Homo sapiens) (UniProt P03372); assay: qHTS assay to identify small molecule antagonists of the estrogen receptor alpha (ER-alpha) signaling pathway using the BG1 cell line in the presence of 0.1 nM 17-beta-estradiol (AID 1259244); settings: VM7Luc4E2 (BG1) ERE-luciferase, antagonist mode, 0.1 nM E2, 22 h; series mostly up to 92.4 µM; also: nearly all actives have a fitted effect of over 50% in size
Estrogen receptor (Homo sapiens), sequence (P03372 whole entry, looked up): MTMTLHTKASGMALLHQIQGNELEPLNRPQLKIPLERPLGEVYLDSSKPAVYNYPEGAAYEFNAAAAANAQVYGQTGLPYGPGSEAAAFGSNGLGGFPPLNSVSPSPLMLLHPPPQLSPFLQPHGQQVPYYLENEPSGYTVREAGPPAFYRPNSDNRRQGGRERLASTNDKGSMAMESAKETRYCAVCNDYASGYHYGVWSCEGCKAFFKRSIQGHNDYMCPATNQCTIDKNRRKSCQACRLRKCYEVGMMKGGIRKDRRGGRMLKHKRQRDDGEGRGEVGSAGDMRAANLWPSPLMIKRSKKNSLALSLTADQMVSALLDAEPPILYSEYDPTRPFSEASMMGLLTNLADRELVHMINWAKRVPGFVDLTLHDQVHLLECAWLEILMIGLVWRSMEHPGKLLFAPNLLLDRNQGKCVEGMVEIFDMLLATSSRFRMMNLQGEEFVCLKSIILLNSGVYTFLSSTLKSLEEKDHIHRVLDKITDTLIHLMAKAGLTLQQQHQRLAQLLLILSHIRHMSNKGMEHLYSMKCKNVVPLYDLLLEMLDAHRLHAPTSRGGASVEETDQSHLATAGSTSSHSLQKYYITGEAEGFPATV
How it was run: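 VM7Luc4E2 cells (endogenous full-length ER-alpha, 4×ERE-luciferase), kept 5 days in phenol red-free, charcoal-stripped FBS medium; 4,000 cells/well. Compounds added with 0.1 nM (final) 17beta-estradiol, 22 hr at 37C; luminescence read with ONE-Glo after 30 min.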

[8] = qHTS assay to identify small molecule phospholipidosis (PLD) inducers (AID 1259344; active = well fitted curve in the direction sought with a large enough effect; an effect the other way counts as inactive or inconclusive); settings: HepG2 phospholipidosis, LipidTOX Red imaging, 24 h; series mostly up to 38.3 µM
How it was run: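 HepG2 cells grown on collagen I take up LipidTOX Red while exposed to compound for 24 h; after fixation they are imaged at 20x and pit metrics are extracted.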

[9] = qHTS assay to identify small molecule HDAC inhibitors (AID 1259364); settings: HCT-116 HDAC-Glo I/II luminescence, 2 h; series mostly up to 92.4 µM; also: top concentration of the series differs between compounds; nearly all actives have a fitted effect of over 45% in size
How it was run: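 Wild-type HCT-116 cells, plated overnight at 37 C, exposed to compounds 2 hr at 37 C; luminogenic HDAC-Glo substrate then added 30 min at room temperature. Luminescence reports relative endogenous class I/II HDAC activity.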

[10] = qHTS assay to identify small molecule HDAC inhibitors - cell viability counter screen (AID 1259365); settings: HCT-116 viability, CellTiter-Glo ATP luminescence, 2 h; series mostly up to 92.4 µM; also: nearly all actives have a fitted effect of over 50% in size
How it was run: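 HCT-116 (wild type), 1,500 cells/well, overnight 37C/5% CO2; compound in DMSO 2hr; CellTiter-Glo 30min RT; luminescence read.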

[11] = qHTS assay to identify small molecule agonists of the sonic hedgehog signaling (Shh) pathway - cell viability counter screen (AID 1259366); settings: NIH/3T3 Gli1-Luc viability, CellTiter-Fluor, 24 h; series mostly up to 92.4 µM; also: nearly all actives have a fitted effect of over 50% in size
How it was run: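 CellTiter-Fluor fluorescence read-out, 1 hr at 37C, added after 23hr compound exposure. Cells: 3T3 Gli1-Luc, an NIH/3T3 clone with stably integrated Gli1-Luc reporter, plated 4hr before compound.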

[12] = qHTS assay to identify small molecule antagonists of the sonic hedgehog signaling (Shh) pathway - cell viability counter screen (AID 1259367); settings: NIH/3T3 Gli1-Luc viability, CellTiter-Fluor, 24 h; series mostly up to 92.4 µM; also: nearly all actives have a fitted effect of over 55% in size
How it was run: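 After a 4 hr settling period, 3T3 Gli1-Luc cells were treated with DMSO-dissolved chemicals and conditioned medium, kept 24 hr at 37C in 5% CO2, and assayed for viability by CellTiter-Fluor fluorescence following 1 hr reagent incubation.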

[13] = qHTS assay to identify small molecule agonists of the sonic hedgehog signaling (Shh) pathway (AID 1259368; calls by dose curve;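 also: NIH/3T3-derived 3T3Gli1-Luc cells carrying a stable Gli1-driven firefly luciferase reporter; nearly all actives have a fitted effect of over 15% in size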); settings: NIH/3T3 Gli1-Luc reporter, luciferase, 24 h, active compounds read high; series mostly up to 92.4 µM
How it was run: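 NIH/3T3-derived 3T3Gli1-Luc cells with stably integrated Gli1-driven firefly luciferase, 2,000 cells/well, compounds added after 4 hr. Incubated 24 hr at 37C, 5% CO2; luminescence read after 30 min with luciferase reagent at room temperature.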

[14] = qHTS assay to identify small molecule antagonists of the sonic hedgehog signaling (Shh) pathway (AID 1259369; calls by dose curve; also: nearly all actives have a fitted effect of over 45% in size); settings: NIH/3T3 Gli1-Luc reporter, Shh antagonist, luminescence 24 h; series mostly up to 92.4 µM
How it was run: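 NIH/3T3-derived Gli1-Luc reporter cells plated 4 h, dosed with compound, then stimulated with conditioned medium for 24 h at 37 C. Firefly luciferase luminescence read after 30 min with detection reagent at room temperature.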

[15] = target: Estrogen receptor beta (Homo sapiens) (UniProt Q92731); assay: qHTS assay to identify small molecule agonists of the estrogen receptor beta (ER-beta) signaling pathway (AID 1259377; active = well fitted activation curve with a large enough effect in the signal ratio in the repeat runs, not every such curve was filed as active; the % refers to the signal ratio); settings: ER-beta-UAS-bla HEK293T, beta-lactamase FRET ratio, 16 h; series mostly up to 92.4 µM
Estrogen receptor beta (Homo sapiens), sequence (Q92731 whole entry, looked up): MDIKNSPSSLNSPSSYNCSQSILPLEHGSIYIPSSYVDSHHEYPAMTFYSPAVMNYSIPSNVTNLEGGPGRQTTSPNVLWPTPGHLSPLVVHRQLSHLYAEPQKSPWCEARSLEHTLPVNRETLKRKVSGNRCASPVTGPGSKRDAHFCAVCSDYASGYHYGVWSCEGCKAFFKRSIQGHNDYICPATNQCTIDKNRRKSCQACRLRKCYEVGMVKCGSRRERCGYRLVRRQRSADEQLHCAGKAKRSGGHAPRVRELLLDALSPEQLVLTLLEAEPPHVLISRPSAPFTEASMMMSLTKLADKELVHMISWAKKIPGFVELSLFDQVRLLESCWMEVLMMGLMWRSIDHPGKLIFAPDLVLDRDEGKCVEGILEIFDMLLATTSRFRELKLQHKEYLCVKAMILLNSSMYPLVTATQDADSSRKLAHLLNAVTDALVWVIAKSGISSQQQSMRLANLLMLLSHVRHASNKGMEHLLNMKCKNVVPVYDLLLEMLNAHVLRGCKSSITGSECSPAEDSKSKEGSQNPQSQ
How it was run: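 Beta-lactamase reporter readout: fluorescence of LiveBLAzer B/G FRET substrate after 2 h at room temperature, following 16 h compound treatment of ER-beta-UAS-bla HEK293T cells at 37C in 2% charcoal-stripped FBS medium.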

[16] = qHTS assay to identify small molecule agonists of the estrogen receptor beta (ER-beta) signaling pathway - cell viability counter screen (AID 1259380); settings: ER-beta-bla HEK293T viability, CellTiter-Glo luminescence, 16 h; series mostly up to 92.4 µM; also: nearly all actives have a fitted effect of over 30% in size
How it was run: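 ER-beta-UAS-bla HEK293T cells in medium with 2% charcoal-stripped FBS, pre-incubated 6 hr, then treated 16 hr at 37C. Cytotoxicity read in the same wells by CellTiter-Glo luminescence after 30 min at room temperature.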

[17] = target: Androgen receptor (Homo sapiens) (UniProt P10275); assay: qHTS assay to identify small molecule antagonists of the androgen receptor (AR) signaling pathway using the MDA cell line in the presence of 0.5 nM R1881 (AID 1259243); settings: MDA-kb2 MMTV-luciferase, R1881 0.5 nM, 16 h; series mostly up to 92.4 µM; also: nearly all actives have a fitted effect of over 50% in size
Androgen receptor (Homo sapiens), sequence (P10275 whole entry, looked up): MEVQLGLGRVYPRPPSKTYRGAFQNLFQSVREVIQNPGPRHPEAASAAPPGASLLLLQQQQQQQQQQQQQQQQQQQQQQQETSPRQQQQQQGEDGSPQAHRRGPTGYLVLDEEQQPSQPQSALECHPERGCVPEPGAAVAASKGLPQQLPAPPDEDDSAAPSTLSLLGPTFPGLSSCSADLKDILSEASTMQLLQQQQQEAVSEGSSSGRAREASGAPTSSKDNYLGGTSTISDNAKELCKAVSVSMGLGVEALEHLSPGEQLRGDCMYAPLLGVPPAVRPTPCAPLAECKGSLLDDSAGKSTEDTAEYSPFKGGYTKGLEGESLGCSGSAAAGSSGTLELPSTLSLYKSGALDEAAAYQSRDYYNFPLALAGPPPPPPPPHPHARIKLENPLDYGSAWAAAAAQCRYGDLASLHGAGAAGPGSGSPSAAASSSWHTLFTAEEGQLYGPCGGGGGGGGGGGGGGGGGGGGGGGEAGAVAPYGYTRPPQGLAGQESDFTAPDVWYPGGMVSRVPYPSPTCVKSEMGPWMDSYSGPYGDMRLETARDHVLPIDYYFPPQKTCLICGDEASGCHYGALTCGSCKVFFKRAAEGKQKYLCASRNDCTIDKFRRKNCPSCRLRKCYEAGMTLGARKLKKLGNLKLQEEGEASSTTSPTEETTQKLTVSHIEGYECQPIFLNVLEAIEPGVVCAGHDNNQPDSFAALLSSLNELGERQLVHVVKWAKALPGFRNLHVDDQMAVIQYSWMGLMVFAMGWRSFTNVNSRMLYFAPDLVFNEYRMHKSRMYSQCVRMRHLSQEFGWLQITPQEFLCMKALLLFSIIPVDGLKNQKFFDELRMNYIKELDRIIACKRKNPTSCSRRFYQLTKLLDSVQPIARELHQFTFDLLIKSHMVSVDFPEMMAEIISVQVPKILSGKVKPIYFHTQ
How it was run: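 MDA-kb2 cells (MMTV-luciferase, responsive to AR and GR) at 3,000/well, rested 5 h at 37C, 0% CO2, then given compounds plus 0.5 nM R1881 (final) for 16 hr. Luciferase read with ONE-Glo after 30 min at room temperature.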

[18] = target: Estrogen receptor beta (Homo sapiens) (UniProt Q92731); assay: qHTS assay to identify small molecule antagonists of the estrogen receptor beta (ER-beta) signaling pathway (AID 1259378; active = well fitted inhibition curve with a large enough effect in the signal ratio in the repeat runs, not every such curve was filed as active; the % refers to the signal ratio); settings: ER-beta-UAS-bla HEK293T, beta-lactamase FRET ratio, 16 h; series mostly up to 92.4 µM
How it was run: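 ER-beta-UAS-bla HEK293T (GripTite) cells in 2% charcoal-stripped FBS medium were preincubated 6 hr at 37C, dosed with compound, then stimulated with 1 nM E2 (final) for 16 hr; beta-lactamase reporter read by B/G FRET fluorescence after 2 hr substrate loading.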

[19] = qHTS assay to identify small molecule agonists of the androgen receptor (AR) signaling pathway in the presence of an antagonist - cell viability counter screen (AID 1259379); settings: MDA-kb2 viability, CellTiter-Fluor, 16 h; series mostly up to 92.4 µM;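 also: MDA-kb2 human breast cancer cells carrying an MMTV luciferase reporter; nearly all actives have a fitted effect of over 25% in size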
How it was run: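 MDA-kb2 cells (MMTV-luciferase, AR/GR), 3,000/well, 5 h attachment, then 3.0 µM nilutamide (final) and compounds at 15 concentrations. Viability by CellTiter-Fluor fluorescence after 16 h at 37 °C, 0% CO2, in the reporter wells.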

[20] = target: Androgen receptor (Homo sapiens) (UniProt P10275); assay: qHTS assay to identify small molecule agonists of the androgen receptor (AR) signaling pathway in the presence of an antagonist (AID 1259381; calls by dose curve; also: nearly all actives have a fitted effect of over 15% in size); settings: MDA-kb2 MMTV-luciferase, AR agonist + nilutamide, 16 h; series mostly up to 92.4 µM
How it was run: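 MDA-kb2 cells carrying MMTV-luciferase (AR/GR responsive), 3,000 cells/well, co-treated with 3.0 uM nilutamide final. Compounds at 15 concentrations, 16 hr at 37C without CO2. Luciferase luminescence read after 30 min with ONE-Glo.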
% is scaled to controls: 0 for no effect and ±100 for the full control effect.

CCCC(=O)Nc1ccc(OCC(O)CNC(C)C)c(C(C)=O)c1 (stereo not drawn)
inactive: Potency [1] | Potency [2] | Potency [3] | Potency [4] | outcome [5] | outcome [6] | outcome [7] | outcome [8] | Potency [9] | outcome [10] | outcome [11] | outcome [12] | outcome [13] | Potency [14] | Potency [15] | outcome [16]

COc1cc(/C=C/C(N)=O)cc(OC)c1OC
inactive: Potency [1] | Potency [2] | Potency [3] | Potency [4] | outcome [5] | outcome [6] | Potency [17] | outcome [7] | Potency [9] | outcome [10] | outcome [11] | outcome [12] | outcome [13] | Potency [14] | Potency [15] | Potency [18] | outcome [19] | outcome [16] | outcome [20]

O=C(Cn1ccnc1[N+](=O)[O-])NCc1ccccc1
inactive: Potency [1] | Potency [2] | Potency [3] | Potency [4] | outcome [5] | outcome [6] | outcome [7] | outcome [8] | Potency [9] | outcome [10] | outcome [11] | outcome [12] | outcome [13] | Potency [15] | Potency [18] | outcome [19] | outcome [16]

CC(C)C1OCCN1CCOC(=O)NCCCCCCNC(=O)OCCN1CCOC1C(C)C (stereo not drawn)
inactive: Potency [1] | Potency [2] | Potency [3] | Potency [4] | outcome [5] | outcome [6] | Potency [17] | outcome [7] | Potency [9] | outcome [10] | outcome [11] | outcome [12] | outcome [13] | Potency [14] | Potency [15] | Potency [18] | outcome [16] | outcome [20]

O=C(O)CNC(=O)CNC(=O)CNC(=O)CSC(=O)c1ccccc1
inactive: Potency [1] | Potency [2] | Potency [3] | Potency [4] | outcome [5] | outcome [6] | outcome [7] | PLD induction [8] 1.13% [at 7.66 µM] | Potency [9] | outcome [10] | outcome [13] | Potency [14] | Potency [15] | Potency [18] | outcome [19] | outcome [16]

CCOc1ccccc1OCC1CNCCO1 (stereo not drawn)
inactive: Potency [1] | Potency [2] | Potency [3] | Potency [4] | outcome [5] | outcome [6] | Potency [17] | outcome [7] | Potency [9] | outcome [10] | outcome [11] | outcome [12] | outcome [13] | Potency [15] | Potency [18] | outcome [19] | outcome [16] | outcome [20]

N[C@@H](CSCCCO)C(=O)O
inactive: activity change, negative = cytotoxicity [1] -0.319% [at 15.8 µM] | activity change [2] 3.31% [at 15.8 µM, active compounds read high] | activity change, negative = cytotoxicity [3] -0.41% [at 15.8 µM] | cytotoxicity increase [4] -14.5% [at 15.8 µM] | activity change, negative = cytotoxicity [5] -2.4% [at 19 µM] | viability change, negative = cytotoxic [6] 2.53% [at 19 µM] | activity, negative = inhibition [17] -8.92% [at 19 µM] | activity change, negative = inhibition [7] -4.57% [at 19 µM] | outcome [8] | activity change, negative = inhibition [9] -2.63% [at 19 µM] | activity change, negative = cytotoxicity [10] -0.57% [at 19 µM] | viability change, negative = cytotoxic [11] -0.254% [at 19 µM] | viability change, negative = cytotoxic [12] 1.48% [at 19 µM] | activity change [13] 0.782% [at 18.9 µM] | activation [15] -2.61% [at 19 µM] | activity, negative = inhibition [18] 0.481% [at 19 µM] | activity change, negative = cytotoxicity [19] -1.46% [at 19 µM] | activity change, negative = cytotoxicity [16] 7.76% [at 19 µM] | activation [20] -0.115% [at 19 µM]
